Data from PubChem BioAssay AID1030 (National Center for Advancing Translational Sciences (NCATS), 2008).
Hit rate of the full screen: of about 220,000 compounds, about 16,000 (7.3%) were called active. Inconclusive results (about 25%) are left out. Many of the other results were omitted from the sample, so actives are more common in it than they were. Unmarked numbers belong to inactive results. Calls follow the shape of the dose curve; as a rule, active = well fitted inhibition curve with a large enough effect (not every such curve was filed as active); inconclusive = small, poorly fitted or top-dose-only effect, or another doubt; inactive = no such curve, though single readings can be large or run the other way.

molecular target: Aldehyde dehydrogenase 1A1 (Homo sapiens) (UniProt P00352); assay: qHTS Assay for Inhibitors of Aldehyde Dehydrogenase 1 (ALDH1A1); conditions: Purified ALDH1A1, NADH fluorescence, propionaldehyde substrate; series mostly up to 75.3 µM; activity, negative = inhibition: at the top concentration;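 as to activity, negative = inhibition: plate controls were no enzyme wells and a reference inhibitor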
Potency is read from the fitted curve at half-maximal effect.

Sequence of Aldehyde dehydrogenase 1A1 (Homo sapiens) (P00352 whole entry, looked up): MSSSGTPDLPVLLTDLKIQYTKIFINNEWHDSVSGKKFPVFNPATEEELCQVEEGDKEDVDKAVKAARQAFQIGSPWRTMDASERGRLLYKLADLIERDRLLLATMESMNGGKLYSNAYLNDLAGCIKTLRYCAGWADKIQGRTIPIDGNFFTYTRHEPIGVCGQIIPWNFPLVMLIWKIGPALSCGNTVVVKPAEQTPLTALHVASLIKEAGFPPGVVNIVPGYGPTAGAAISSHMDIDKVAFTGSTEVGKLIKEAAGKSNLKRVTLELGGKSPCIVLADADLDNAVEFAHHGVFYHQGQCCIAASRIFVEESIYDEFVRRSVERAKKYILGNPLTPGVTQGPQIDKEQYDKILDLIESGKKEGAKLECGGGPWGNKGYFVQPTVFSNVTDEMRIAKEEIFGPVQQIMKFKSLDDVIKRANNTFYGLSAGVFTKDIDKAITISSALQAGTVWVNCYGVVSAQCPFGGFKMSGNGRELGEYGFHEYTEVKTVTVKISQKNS

Row | SMILES | activity, negative = inhibition | Potency
1 | COc1ccc(C(=O)COC(=O)c2nn(C)c(=O)c3ccccc23)c(OC)c1 | 4.94% | –
2 | N#Cc1cccc(CS(=O)(=O)c2nnnn2-c2cc(C(F)(F)F)cc(C(F)(F)F)c2)c1 | 3.86% | –
3 | Cc1ccc2nc(-c3ccncc3)cc(C(=O)Nc3ccc(OC(F)F)cc3)c2c1 | 7.41% | –
4 | CCCCN(C)C(=O)c1ccc2c(c1)N(CC)C(=O)c1ccccc1S2(=O)=O | 8.84% | –
5 | O=C(CSc1nnc(-c2ccc(NS(=O)(=O)c3ccccc3)cc2)o1)NCC1CCCO1 (stereo not given) | -1.79% | –
6 | COc1ccc(N2CCN(C(=O)CNC(=O)c3ccc(C(C)(C)C)cc3)CC2)cc1 | -14.7% | –
7 | Cc1cccc(C2=N/C(=C/c3cccs3)C(=O)O2)c1 | -4.31% | –
8 | CC(=O)Nc1ccc(NC(=O)C(C)n2c3ccccc3c3nc(=O)cc(C)n32)cc1 (stereo not given) | 2.7% | –
9 | CN(C(=O)CSc1nnc(Nc2ccccc2)s1)C1CCS(=O)(=O)C1 (stereo not given) | -0.527% | –
10 | O=C(NCC(O)c1ccc([N+](=O)[O-])cc1)C1CCCCC1 (stereo not given) | 5.34% | –
11 | COc1ccc(/C=C/CN2CCN(Cc3ccc(C)cc3)C(CCO)C2)cc1 (stereo not given) | -1.88% | –
12 | CCn1c(SCC(=O)Nc2ccc3c(c2)OCCO3)nc2c(c1=O)SC(C)C2 (stereo not given) | 0.288% | –
13 | COc1ccccc1Oc1ccc(S(=O)(=O)Nc2cccnc2)cc1 | 37.8% | –
14 | C=CCC(CC=C)(C(N)=O)c1ccccc1 | 0.196% | –
15 | COc1ccc(OCC(=O)OCC(=O)Nc2ccc(S(=O)(=O)N3CCCCC3)cc2)cc1 | – | 10 µM (active)
16 | O=C(Cc1c[nH]c2ccccc12)OCCOC(=O)Cc1c[nH]c2ccccc12 | – | 17.8 µM (active)
17 | CN1CCC(=NNC(=O)CN(c2cccc(Cl)c2)S(C)(=O)=O)CC1 | 10.8% | –
18 | Cc1ccc(C(=O)N2CCCCCC2)cc1Br | 7.25% | –
19 | CCN(CC)CC1(O)CCN(C(=O)c2ccc(Cl)c(Cl)c2)CC1 | -1.58% | –
20 | Cc1ccc2[nH]c(C)c(CCNC(=O)NC3CCCCC3)c2c1 | 5.15% | –
21 | COC(=O)C1=C(C(=O)OC)[C@@H]2N(C)c3ccccc3[C@@]23C[C@@H](C(=O)OC)N(C(C)=O)C3=N1 | 3.72% [at 13.5 µM] | –
22 | O=C(CN1CCN(c2ccccc2F)CC1)c1ccc2c(c1)OCO2 | – | 14.1 µM (active)

Row | SMILES | activity, negative = inhibition | Potency
23 | O=C(Nn1cnc2ccccc2c1=O)c1ccccc1 | 9.63% | –
24 | O=C(CN1CCCCC1)Nc1ccccc1Cl | 14.8% | –
25 | S=c1[nH]nc2c3c4c(sc3ncn12)CCCC4 | – | 25.1 µM (active)
26 | Cc1cc(C)nc(SCC(=O)N(C)C)n1 | 13.8% | –
27 | CC1(C)CC(=O)C(C2c3ccccc3S(=O)(=O)c3ccccc32)C(=O)C1 | 0.149% | –
28 | CC(C)CCN1CCN(Cc2ccc(C(F)(F)F)cc2)CC1CCO (stereo not given) | 0.124% | –
29 | O=C(CSc1ncnc2c1nnn2Cc1ccc(F)cc1)NC1CCCC1 | 5.38% | –
30 | COC(=O)C(C)NC(=O)COc1ccc2ccccc2c1 (stereo not given) | 1.95% | –
31 | COc1ccc(Cn2nnc3c(=O)[nH]c(C4CCN(C(=O)c5ccccc5Cl)CC4)nc32)cc1 | – | 14.1 µM (active)
32 | CC(C)C(c1nnnn1Cc1ccccc1)N1CCC(C(N)=O)CC1 (stereo not given) | 7.52% | –
33 | CCc1[nH]nc(C(=O)N2CCCC(CNS(=O)(=O)c3cccs3)C2)c1C (stereo not given) | 3.5% | –
34 | Fc1ccc(-c2csc(-c3ccc(C4SCCS4)cc3)n2)cc1F | -10.1% | –
35 | Cc1ccc(SC(CC(=O)c2ccc(C(C)(C)C)cc2)C(=O)O)cc1 (stereo not given) | – | 0.199 µM (active)
36 | COc1ccccc1CNS(=O)(=O)c1ccc(C)cc1 | 2.08% | –
37 | Cc1cccc(Oc2c([N+](=O)[O-])c(=O)n(C)c3ccccc23)c1 | – | 3.16 µM (active)
38 | O=C(/C=C/NNC(=O)c1cccc(Br)c1)c1ccccc1 | – | 2.82 µM (active)
39 | CN(CCC1CCOCC1)Cc1cn[nH]c1-c1ccc(-c2ccccc2)cc1 | – | 10 µM (active)
40 | COc1ccccc1-n1nnnc1S(=O)(=O)Cc1ccc(Cl)cc1 | – | 2.51 µM (active)
41 | CSCC(=O)N1CCCC(C(=O)c2cc(F)ccc2F)C1 (stereo not given) | – | 10 µM (active)
42 | O=C(Nc1ccccc1-c1ccccc1)c1cccs1 | -9.88% | –
43 | CCN(CC)CCN(C(=O)c1ccc(N2C(=O)CCC2=O)cc1)c1nc2cc3c(cc2s1)OCO3 | – | 20 µM (active)
44 | Cc1ccc(-c2cn(S(=O)(=O)c3cccc([N+](=O)[O-])c3)nc2N)cc1 | 4.26% | –

Row | SMILES | activity, negative = inhibition | Potency
45 | c1cncc(-c2nc(N3CCNCC3)c3ccccc3n2)c1 | -3.04% | –
46 | COC(=O)C1=C(C)NC(=O)/C1=C/c1ccc(CNS(=O)(=O)c2ccc(C)cc2)o1 | -9.6% | –
47 | CCCN(Cc1cc2cccc(C)c2[nH]c1=O)S(C)(=O)=O | 12% | –
48 | COc1ccc(NC(=O)COC(=O)c2ccncc2)c(OC)c1 | -0.318% | –
49 | CC1(C)CCc2nc(SCc3ccccc3)c(C#N)cc2C1 | -2.69% | –
50 | COc1ccc2c(c1)C(c1cccs1)=NNC(c1cccnc1)=N2 | -17.1% | –
51 | Nc1nnc(SCC(=O)NC2CCCc3ccccc32)s1 (stereo not given) | 2.71% | –
52 | Cc1c(CN2CCCC(C(=O)c3cccc(Cl)c3)C2)c(=O)n(-c2ccccc2)n1C (stereo not given) | 11.4% | –
53 | COc1ccc(-c2ccc(CNCCCN3CCOCC3)o2)cc1Cl | 6.17% | –
54 | Cc1cc(C)cc(NC(=S)NCc2ccc(F)cc2)c1 | -1.59% | –
55 | CC(C)C(=O)Nc1oc(-c2ccccc2)cc1C#N | 0.0535% | –
56 | COc1ccc2c(CN3CCN(S(=O)(=O)c4cccs4)CC3)cc(=O)oc2c1 | – | 14.1 µM (active)
57 | CC(=O)Nc1nc(N(C)C)nc(N(C)C)n1 | 5% | –
58 | CCc1cc2c(NC3CCCC3)ncnc2s1 | -8.26% | –
59 | O=C(Nc1cccc(NC(=O)N2CCN(c3ccccc3)CC2)c1)N1CCN(c2ccccc2)CC1 | -6.69% | –
60 | CNC(=O)c1ccc(NC(=O)c2cccc(C(F)(F)F)c2)cc1 | 2.1% | –
61 | CCOc1ccc(OCC)c(NC(=O)C2CCN(S(=O)(=O)c3c(C)noc3C)CC2)c1 | 4.05% | –
62 | COc1ccc(NC(=O)N2CCC(Cc3ccccc3)CC2)cc1 | -13.4% | –
63 | CNc1[nH]ncc1[N+](=O)[O-] | 11.1% | –
64 | C(=N\N1CCN(c2ccccn2)CC1)/C1=C(N2CCOCC2)C(=C/c2ccccc2)/CC1 | – | 8.91 µM (active)
65 | CN(C)C(=O)CSc1n[nH]c(-c2ccco2)n1 | 5.16% | –
